PubChem BioAssay AID1159580 (chemical genetic matrix, 2015)
Where “and” joins values, the source holds several entries; their conditions need not be identical. Identical values can stand only once. The whole screen tested about 5,500 compounds, of which about 2,000 (36%) were called active. Not shown: some 18% with an inconclusive outcome. No stated cut-off is given here; in the data, active means normalized growth mostly below about 0.91 (no sharp cut-off); inconclusive means no clear call, values can overlap the other calls; inactive means mostly above about 0.92. The list shows a part of the results.

Experiment: chemical genetic growth profiling, strain panel (AID 1159580);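 further: tested at 20 µM; growth read once vehicle control cultures reached saturation at 30 °C; 1 = growth at the plate median or of vehicle wells; lower values mean less growth of the strain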
Details: S. cerevisiae deletion strains, growth OD

Measured: normalized growth

COC(=O)[C@@H]1OC(=O)[C@H]2O[C@@]23[C@@]1(C)CCC1[C@@]2(C)CCC(=O)C(C)(C)C2C[C@@H](OC(C)=O)[C@]13C (some centres not stated)
inactive: locus YAL021C, strain ccr4, hits give low values 1.04 | locus YAL026C, strain drs2, hits give low values 0.992 | locus YAL030W, strain snc1, hits give low values 0.989 | locus YBL061C, strain skt5, hits give low values 0.994 | locus YBR009C, strain hhf1, hits give low values 1.03 | locus YBR021W, strain FUR4, hits give low values 0.997 | locus YBR023C, strain chs3, hits give low values 1 | locus YBR171W, strain sec66, hits give low values 0.959 | locus YBR229C, strain ROT2, hits give low values 1.01 | locus YBR231C, strain swc5, hits give low values 0.974 | locus YBR279W, strain paf1, hits give low values 1.02 | locus YCL011C, strain gbp2, hits give low values 0.998 | locus YCL016C, strain dcc1, hits give low values 1.03 | locus YCL029C, strain bik1, hits give low values 0.997 | locus YCL069W, strain vba3, hits give low values 0.987 | locus YCR088W, strain abp1, hits give low values 0.972 | locus YDL005C, strain med2, hits give low values 0.969 | locus YDL035C, strain GPR1, hits give low values 0.998 | locus YDL040C, strain nat1, hits give low values 0.987 | locus YDL074C, strain BRE1, hits give low values 1.01 | locus YDL101C, strain DUN1, hits give low values 1.02 | locus YDL134C, strain PPH21, hits give low values 1.01 | locus YDL185W, strain tfp1, hits give low values 1.01 | locus YDL192W, strain arf1, hits give low values 0.988 | locus YDR001C, strain nth1, hits give low values 0.983 | locus YDR069C, strain doa4, hits give low values 0.953 | locus YDR101C, strain arx1, hits give low values 0.993 | locus YDR137W, strain rgp1, hits give low values 1 | locus YDR159W, strain sac3, hits give low values 0.92 | locus YDR162C, strain NBP2, hits give low values 0.999 | locus YDR195W, strain ref2 0.926 | locus YDR297W, strain sur2, hits give low values 1 | locus YDR318W, strain mcm21, hits give low values 1.01 | locus YDR334W, strain swr1, hits give low values 0.967 | locus YDR388W, hits give low values 1.01 | locus YDR392W, strain spt3, hits give low values 0.993 | locus YDR502C, strain sam2, hits give low values 1.02 | locus YEL003W, strain gim4, hits give low values 0.986 | locus YEL037C, strain rad23, hits give low values 0.974 | locus YEL061C, strain CIN8 (second series), hits give low values 0.975 | locus YEL061C, strain CIN8, hits give low values 1 | locus YER015W, strain faa2, hits give low values 0.98 | locus YER016W, strain bim1, hits give low values 0.98 | locus YER110C, hits give low values 1 | locus YER111C, strain swi4, hits give low values 0.984 | locus YER155C, strain BEM2 (second series), hits give low values 1.01 | locus YER155C, strain BEM2, hits give low values 1.01 | locus YER167W, strain BCK2, hits give low values 0.988 | locus YFR010W, strain ubp6, hits give low values 0.966 | locus YGL078C, strain dbp3, hits give low values 1.02 | locus YGL086W, strain mad1, hits give low values 1 | locus YGL167C, strain pmr1, hits give low values 0.993 | locus YGL173C, strain kem1, hits give low values 0.985 | locus YGL227W, strain vid30, hits give low values 0.986 | locus YGL240W, strain doc1, hits give low values 0.953 | locus YGL248W, strain PDE1, hits give low values 1.02 | locus YGL253W, strain hxk2, hits give low values 0.958 | locus YGR135W, strain pre9, hits give low values 1.06 | locus YGR252W, strain gcn5, hits give low values 1.05 | locus YHR013C, strain ard1, hits give low values 1 | locus YHR027C, strain rpn1, hits give low values 0.976 | locus YHR030C, strain SLT2, hits give low values 1 and 0.997 | locus YHR079C, strain IRE1 (second series), hits give low values 1.01 | locus YHR079C, strain IRE1, hits give low values 0.999 | locus YHR094C, strain hxt1, hits give low values 1.02 | locus YHR129C, strain ARP1, hits give low values 1.01 | locus YHR142W, strain chs7, hits give low values 0.976 | locus YHR200W, strain rpn10, hits give low values 1.02 | locus YIL066C, strain RNR3, hits give low values 0.984 | locus YIL073C, strain SPO22, hits give low values 0.998 | locus YIL125W, strain kgd1, hits give low values 1 | locus YIR030C, strain dcg1, hits give low values 0.998 | locus YJL092W, strain hpr5, hits give low values 0.971 | locus YJL095W, strain BCK1 (second series), hits give low values 0.964 | locus YJL095W, strain BCK1, hits give low values 1.03 and 0.994 | locus YJL115W, strain asf1, hits give low values 0.965 | locus YJL129C, strain trk1, hits give low values 0.939 | locus YJL134W, strain LCB3, hits give low values 0.994 | locus YJL154C, strain vps35, hits give low values 0.989 | locus YJL164C, strain tpk1, hits give low values 1.03 | locus YJL166W, strain qcr8, hits give low values 0.972 | locus YJL168C, strain set2, hits give low values 1.01 | locus YJL187C, strain SWE1 (second series), hits give low values 1.04 | locus YJR066W, strain TOR1, hits give low values 0.912 | locus YKL009W, strain mrt4, hits give low values 0.977 | locus YKL068W, hits give low values 0.998 | locus YKL085W, strain MDH1 (second series), hits give low values 0.998 | locus YKL085W, strain MDH1, hits give low values 0.998 | locus YKL160W, strain elf1, hits give low values 1.07 | locus YKL190W, strain CNB1, hits give low values 1 | locus YKR001C, strain vps1, hits give low values 0.994 | locus YKR026C, strain gcn3, hits give low values 0.966 | locus YKR091W, strain srl3, hits give low values 0.992 | locus YLL001W, strain dnm1, hits give low values 0.992 | locus YLL026W, hits give low values 0.981 | locus YLL041C, strain sdh2, hits give low values 0.98 | locus YLR027C, strain aat2, hits give low values 0.99 | locus YLR039C, strain RIC1, hits give low values 1.03 | locus YLR058C, strain SHM2, hits give low values 1.01 | locus YLR102C, strain apc9, hits give low values 1 | locus YLR113W, strain HOG1, hits give low values 1.01 | locus YLR221C, strain rsa3, hits give low values 0.987 | locus YLR258W, strain gsy2, hits give low values 1 | locus YLR262C, strain YPT6 (second series), hits give low values 1 | locus YLR268W, strain sec22, hits give low values 0.991 | locus YLR320W, strain mms22, hits give low values 0.995 | locus YLR342W, strain FKS1 (second series), hits give low values 1.04 | locus YLR342W, strain FKS1, hits give low values 0.992 | locus YLR357W, strain rsc2, hits give low values 0.967 | locus YLR370C, strain arc18, hits give low values 0.989 | locus YLR371W, strain rom2, hits give low values 0.997 | locus YLR384C, strain iki3, hits give low values 0.985 | locus YLR418C, strain cdc73, hits give low values 1.04 | locus YML016C, strain PPZ1, hits give low values 1 | locus YML032C, strain rad52, hits give low values 0.996 | locus YML120C, strain ndi1, hits give low values 1.01 | locus YML124C, strain tub3, hits give low values 1.01 | locus YMR058W, strain fet3, hits give low values 0.993 | locus YMR078C, strain ctf18, hits give low values 1.01 | locus YMR125W, strain sto1, hits give low values 0.983 | locus YMR129W, hits give low values 0.987 | locus YMR205C, strain PFK2, hits give low values 1.01 | locus YMR223W, strain ubp8, hits give low values 1.01 | locus YMR231W, strain pep5, hits give low values 0.981 | locus YMR307W, strain GAS1, hits give low values 0.917 | locus YNL067W, strain RPL9B, hits give low values 1.04 | locus YNL071W, strain lat1, hits give low values 0.976 | locus YNL153C, strain GIM3, hits give low values 1.03 | locus YNL183C, strain NPR1, hits give low values 0.929 | locus YNL209W, strain ssb2, hits give low values 0.982 | locus YNL233W, strain BNI4, hits give low values 1.02 | locus YNL248C, strain rpa49, hits give low values 0.907 | locus YNL250W, strain rad50, hits give low values 1.03 | locus YNL271C, strain bni1, hits give low values 1.01 | locus YNL298W, strain CLA4, hits give low values 0.993 | locus YNL307C, strain MCK1, hits give low values 1.02 | locus YNL322C, strain KRE1 (second series), hits give low values 0.959 | locus YNR049C, strain mso1, hits give low values 0.966 | locus YNR052C, strain pop2, hits give low values 1.03 | locus YOL006C, strain TOP1, hits give low values 1.02 | locus YOL012C, strain htz1 1.17 | locus YOL147C, strain pex11, hits give low values 0.998 | locus YOR001W, strain rrp6, hits give low values 0.909 | locus YOR061W, strain CKA2, hits give low values 0.987 | locus YOR069W, strain VPS5, hits give low values 0.999 | locus YOR070C, strain gyp1, hits give low values 1 | locus YOR080W, strain dia2, hits give low values 0.978 | locus YOR083W, strain WHI5, hits give low values 1.08 | locus YOR106W, strain vam3, hits give low values 1.03 | locus YOR136W, strain idh2, hits give low values 1.01 | locus YOR144C, strain elg1, hits give low values 1 | locus YOR184W, strain ser1, hits give low values 0.981 | locus YOR231W, strain MKK1, hits give low values 0.98 | locus YOR265W, strain rbl2, hits give low values 0.976 | locus YOR270C, strain vph1, hits give low values 1.02 | locus YOR290C, strain snf2, hits give low values 0.996 | locus YOR316C, strain cot1, hits give low values 1.01 | locus YPL051W, strain arl3, hits give low values 1.02 | locus YPL078C, strain atp4, hits give low values 1.04 | locus YPL106C, strain sse1, hits give low values 0.997 | locus YPL240C, strain hsp82, hits give low values 0.976 | locus YPL256C, strain CLN2, hits give low values 0.979 | locus YPR119W, strain clb2, hits give low values 1.01 | locus YPR141C, strain kar3, hits give low values 1.01 | locus YPR163C, strain tif3, hits give low values 1.01 | locus YPR167C, strain met16, hits give low values 1.02 | strain wtn01, hits give low values 0.998
